FGF22 binding: binders of recombinant human FGF22 by thermal shift | Q9HCT0 | SYPRO orange fluorescence; percent of sucrose octasulfate shift, DMSO zero | activity (Tm shift, normalised), % at 9.99 µM | actives 1.5% (n = 340,000);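 active = mean Tm shift, scaled 0 neutral to 100 positive control, at about 1.3% or above, every replicate too, limit read from the data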
SIRT5 block: blocks human SIRT5 desuccinylation of peptide; Q9NXA8; Purified SirT5, succinyl-peptide AMC, trypsin-coupled fluorescence; inhibition, % at 15 µM; actives 1.1% (n = 330,000); AID 652115; in the data active = inhibition above about 15%
Target sequence (Q9NXA8 whole entry, looked up): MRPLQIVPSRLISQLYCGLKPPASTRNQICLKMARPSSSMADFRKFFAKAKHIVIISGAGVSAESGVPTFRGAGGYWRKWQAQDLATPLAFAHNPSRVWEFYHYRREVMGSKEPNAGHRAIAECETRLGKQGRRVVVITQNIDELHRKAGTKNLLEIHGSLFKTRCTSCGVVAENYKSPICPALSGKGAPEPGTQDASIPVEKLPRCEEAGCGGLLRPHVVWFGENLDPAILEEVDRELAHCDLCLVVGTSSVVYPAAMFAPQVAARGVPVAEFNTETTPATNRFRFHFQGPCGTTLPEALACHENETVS
PvdQ inh: blocks Pseudomonas aeruginosa PvdQ acylase activity. purified PvdQ acylase, fluorescence plate reader. AID 488965. actives 0.063% (n = 340,000). inhibition, % at 10 µM; in the data active = inhibition above about 30%, passing the limit was not always enough;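 also: 0% = vehicle neutral wells and 100% = reference inhibitor wells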
dFosB act: mouse delta FosB homodimer activation. actives 0.99% (n = 340,000). AID 493131. P13346. purified delta FosB, TAMRA-CDK5 oligo fluorescence polarization; percent of positive-control signal above neutral wells. activation, % at 25 µM;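 active = mean activation above about 17%, with every replicate also reaching it, limit read from the data, passing the limit was not always enough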
PglD DTNB: inhibitors of Campylobacter jejuni PglD acetyltransferase; purified PglD enzyme, DTNB colorimetric CoA detection; inhibition, % at 12.5 µM; actives 0.098% (n = 360,000); AID 602405; in the data active = inhibition above about 16%, passing the limit was not always enough
CDK5 inh: CDK5/p35 (human) kinase inhibition. actives 0.01% (n = 330,000). Recombinant CDK5/p35, ADP-Glo luminescence, 60 min. inhibition, % at 10 µM;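 active = highest replicate inhibition of at least 50% and at least 75% of replicates reaching 50%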;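 also: plate controls were DMSO neutral control for no effect and GW8510 at 10 µM for full effect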
Starred values were filed as active, the others as inactive; / = not tested or not shown; ! = repeats disagree. The list is not random: actives were taken first. Their share in the collection is about 2.8%.

SMILES	FGF22 binding	SIRT5 block	PvdQ inh	dFosB act	PglD DTNB	CDK5 inh
C[C@@H]1CN([C@H](C)CO)C(=O)c2cc(NC(=O)Nc3ccc4c(c3)OCO4)ccc2O[C@H]1CN(C)C	0	1	/	/	-1	/
CCOC(=O)CCc1c(C)n[nH]c1C	43*	-1	3	-1	/	-2
COc1ccc(S(=O)(=O)N(C)C[C@@H]2OCCCC[C@@H](C)Oc3ccc(NC(=O)Nc4cccc5ccccc45)cc3C(=O)N([C@@H](C)CO)C[C@H]2C)cc1	1.3*	3	/	/	1	/
COC(=O)C[C@@H]1CC[C@@H]2[C@H](COc3ccc(NC(=O)c4cnccn4)cc3C(=O)N2C)O1	0	1	/	/	0	/
O=C(O)c1ccc(/C=N/Nc2ccc(C(F)(F)F)cn2)cc1	0	9	-4	5	/	57*
COc1ccccc1-c1cnc2c(c1)C(=O)N([C@H](C)CO)C[C@H](C)[C@H](CN(C)C)O2	-1	6	/	/	-2	/
COc1ccc(-c2nc(-c3ccc(NC(=O)c4ccncc4)cc3)no2)cc1OC	/	/	-2	-13	/	-3
COc1ccc(C2CC(=O)C(C=NCCO)=C(O)C2)cc1 (configuration not stated)	0	23*	3	1	3	0
C=CCOC(=O)c1ccc(-n2cnc(C)n2)nc1	/	/	71*	-1	/	-1
O=C(CSc1nnc(SCc2ccccc2)s1)N/N=C/c1c[nH]c2ccccc12	0	-2	-13	-14	/	2
COc1ccc(C(=O)C2CCN(C(=S)NCCc3ccccc3)CC2)cc1	0	16*	-16	8	/	-4
OC[C@@H]1[C@H](c2ccccc2)C2(CN(CCC(F)(F)F)C2)N1Cc1nccs1	0	-2	/	/	/	/
Cc1noc(C)c1NC(=O)NCC[C@H]1CC[C@H](NC(=O)c2ccccc2)[C@H](CO)O1	0	-3	/	/	-1	/
CCN(CC)c1ccc(/C=N/Nc2nc3ccccc3[nH]2)cc1	/	/	0	39*	1	2
CC(NC(=O)COC(=O)C12CC3CC(CC(O)(C3)C1)C2)c1ccccc1 (configuration not stated)	43*	/	-7	-2	/	-1
COc1ccc(S(=O)(=O)NNC(=O)c2sccc2-n2cccc2)cc1	0	-3	-11	-6	7	0
Cc1ccc(S(=O)(=O)Nc2ccc3c(c2)C(=O)N([C@@H](C)CO)C[C@@H](C)[C@@H](CN(C)C(=O)NC2CCCCC2)OCCCC[C@@H](C)O3)cc1	-1	11	/	/	-1	/
Cc1csc(CNc2ncnc3ccc(-c4cccc(Cl)c4)cc23)c1	0	34*	5	-3	3	1
Cc1ccc(-c2nc3c(Cl)cc(C(F)(F)F)cn3c2Cc2ccccc2)cc1	0	15*	/	/	-8	/
[N-]=C=C1C(=S)NC(=O)[C@H]([n+]2ccccc2)[C@H]1c1ccc(Cl)cc1	0	34*	-9	-5	7	1
Cc1noc(C)c1NC(=O)N(C)C[C@H]1OCCCC[C@@H](C)Oc2ccc(NC(=O)C3CCCCC3)cc2C(=O)N([C@@H](C)CO)C[C@@H]1C	0	-2	/	/	-4	/
Cc1cc(C)nc(NC(=O)c2ccc(COc3ccccc3Cl)cc2)c1	44*	-5	-9	-3	7	0
O=C(Nc1cccc(Br)c1)c1ccc(CSc2ccccc2)cc1	0	24*	2	-6	0	0
Cc1ccccc1S(=O)(=O)NCC[C@@H]1CC[C@H](NC(=O)C2CCCCC2)[C@H](CO)O1	0	2	/	/	-2	/
Cc1cccc(C(=O)Nc2ccc3c(c2)C(=O)NC3=O)c1	0	2	-15	2	1	-2
CCSc1nc2ccccc2c(=O)n1Cc1ccc(F)cc1	44*	-5	-11	-3	/	0
Cc1c(NS(=O)(=O)c2cccc(C(=O)Nc3ccccc3)c2)c(=O)n(-c2ccccc2)n1C	0	1	-6	-7	3	0
O=C(c1ccccc1)N1CC(=O)N2[C@H](CO)[C@H](c3ccc(C#CC4CC4)cc3)[C@H]2C1	0	-16	/	/	/	/
COc1ccc(C=O)cc1Cn1c(=O)n(CCC(=O)NCc2ccco2)c(=O)c2sccc21	0	-2	-4	94*	1	-1

Screens: PubChem BioAssay, Broad Institute
